The list is not random: actives were taken first. Their share in the collection is about 4%.
VHR inh abs = VHR1 phosphatase inhibitors, primary screen, biochemical, absorbance, uHTS | Dual specificity protein phosphatase 3 (Homo sapiens), P51452 | recombinant VHR phosphatase, pNPP absorbance | inhibition, % at 13.3 µM | 290,000 tested, 0.52% active | AID 1654, 2009; in the data active means inhibition above about 50%
Target sequence (P51452 whole entry, looked up): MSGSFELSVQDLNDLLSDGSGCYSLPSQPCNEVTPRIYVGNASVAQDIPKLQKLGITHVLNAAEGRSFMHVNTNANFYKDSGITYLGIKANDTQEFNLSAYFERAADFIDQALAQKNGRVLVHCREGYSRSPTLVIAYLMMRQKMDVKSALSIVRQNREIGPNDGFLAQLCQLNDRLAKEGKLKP
BoNT F protease = BoNT/F light chain protease inhibitors, primary screen, biochemical, flow cytometry, MLPCN library | Multiplex microsphere protease cleavage assay | inhibition, % at 10 µM | 360,000 tested, 0.22% active; in the data active means inhibition above about 35%, passing the limit was not always enough; inconclusive means no clear call, values can overlap the other calls; further: plate controls were buffer without enzyme for full effect and enzyme alone for no effect
Anthrax LF prot = Bacillus anthracis LF protease inhibitors, primary screen, biochemical, multiplex microsphere, MLPCN library. Lethal factor (Bacillus anthracis), P15917. multiplex microsphere protease cleavage assay. inhibition, % at 10 µM. 360,000 tested, 0.12% active; further: plate controls were buffer without enzyme for full effect and enzyme alone for no effect
MazEF act = activators of E. coli MazEF toxin-antitoxin RNase, primary screen, biochemical, fluorescence, uHTS | activation, % at 20 µM | Endoribonuclease toxin MazF (Escherichia coli (strain K12)), P0AE70 | FAM/BHQ RNA-DNA oligo cleavage fluorescence, 5 h | 350,000 tested, 0.32% active | AID 504720, 2011; in the data active means activation above about 50%
Target sequence (P0AE70 whole entry, looked up): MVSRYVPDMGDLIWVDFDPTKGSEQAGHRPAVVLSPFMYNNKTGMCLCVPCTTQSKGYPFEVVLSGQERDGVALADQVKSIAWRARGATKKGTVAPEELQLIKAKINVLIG
BoNT A protease = BoNT/A light chain protease inhibitors, primary screen, biochemical, flow cytometry, MLPCN library; Botulinum neurotoxin type A light chain protease (Clostridium botulinum A str. ATCC 3502); multiplex microsphere protease substrate cleavage; inhibition, % at 10 µM; 360,000 tested, 0.17% active; AID 588499, 2011; further: plate controls were buffer without enzyme for full effect and enzyme alone for no effect
Autofluor counter = compound fluorescence in toxin protease inhibitor counterscreen; compound autofluorescence counterscreen, microsphere flow cytometry; active compounds read high; AID 624483; 360,000 tested, 3.1% active; fluorescence intensity (concentration not given with the values); in the data active means fluorescence intensity above about 16000; inconclusive means no clear call, values can overlap the other calls
Numbers without * were called inactive; ? = inconclusive; . = no result given; + = active, no number. Unless noted, no stated cut-off is given here; in the data, active means inhibition above about 30%; inconclusive means no clear call, values can overlap the other calls; inactive means below that.

SMILES	VHR inh abs	BoNT F protease	Anthrax LF prot	MazEF act	BoNT A protease	Autofluor counter
COc1cccc(C2NC(=O)NC(C)=C2C(=O)Nc2ccc(C)cc2)c1OC (centres undefined)	22	-21	-14	5	-2	9014
CC(=O)Nc1ccc(S(=O)(=O)N2CCN(CCCOc3ccccc3Cl)CC2)cc1	20	-4	-2	-6	0	5838
Cc1ccc(C(=O)Oc2oc(-c3ccccc3)nc2C=Nc2ccc(N(C)C)cc2)cc1	12	-5	-5	870*	-1	4188
COc1ccc(N2C(=O)c3ccc(C(=O)OC(C)C)cc3C2=O)cc1	-5	-8	-4	-20	0	3570
COC(=O)[C@H](C)NC(=O)NCc1ccco1	7	1	1	-4	1	20251*
CC(C)C(C)NC(=O)COc1ccc(-c2ccccc2)cc1 (centres undefined)	2	-2	0	6	-1	3076
O=C1c2ccccc2NC(c2ccc(F)cc2)N1Cc1ccccc1 (centres undefined)	15	0	8	0	2	3572
COc1ccc(OC)c(C(=O)c2nc3c(n2O)CCCCC3)c1	-6	-6	-2	-7	-2	23230*
CN1CCN(c2ccccc2NC(=O)COc2ccc(Br)cc2)CC1	20	2	-2	2	4	21142*
CCCn1c2ccccc2c2nnc(SCc3[nH]c(=O)[nH]c3C(=O)CCCCC(=O)OCC)nc21	9	-5	1	-22	0	2312
CC(C)(C)NC(=O)CSc1nc2ccc(Nc3nc(N4CCOCC4)nc(N4CCOCC4)n3)cc2s1	12	2	-2	4	0	2655
COC(=O)/C=C(\C)NC(=O)c1ccc(F)cc1	0	-3	0	4	0	3076
Cc1ccc(C(=O)C2CCN(CC(=O)Nc3ccc4c(c3)OCCO4)CC2)cc1	13	-3	0	0	1	23981*
Cc1cc(C)n(CCc2nc(-c3cccs3)cs2)n1	13	-17	-1	7	0	2263
CCC(C(=O)Nc1ccc2[nH]ncc2c1)c1ccccc1 (centres undefined)	57*	-29	-5	7	1	3505
CN(C)c1ccc(NC(=O)c2sc(SCC(=O)Nc3ccc(Br)cc3)nc2N)cc1	29	-6	-3	16	1	4827
Cc1cc(=O)oc(C)c1C(=O)NCCC(C)C	10	1	0	13	2	22899*
COc1ccc(NC(=O)CSc2nc3ccccc3c3nc4ccccc4n23)cc1	4	-17	-1	-50	-1	2453
O=C(CNCC1(N2CCOCC2)CCCCC1)Nc1ccc(Cl)cc1	17	-12	-9	2	-2	3397
Cc1cccc(CN(C)CCc2ccccn2)c1	16	-5	1	5	-2	16809*
CCOC(=O)CSc1nnc(CSc2nc(N)c3c(C)c(C)sc3n2)n1-c1ccccc1	54*	1	0	-3	0	2177
CCC(=O)Nc1ccc2nc(SCC(=O)N3CCCC3)sc2c1	-9	2	-18	2	4	20940*
CCCCOc1ccc(N(CC(=O)NC(C)(C)C)C(=O)CCC(=O)Nc2nccs2)cc1	-8	-24	-6	-7	-7	4005
Cc1cccc(-c2nc3c(c(SCC(=O)N4CCOCC4)n2)COC(C)(C)C3)c1	60*	3	-1	13	0	5370
c1ccc(Sc2nc(N3CCCCC3)nc(N3CCCCC3)n2)nc1	-13	4	-7	-3	?	19461*
Cc1ccc(CN2CCSc3ccc(C(=O)N4CCN(c5ncccn5)CC4)cc32)cc1	22	1	2	-7	1	22029*
CC(C(=O)Nc1ccc2c(c1)OCCO2)n1nnc(-c2ccccc2)n1 (centres undefined)	19	-1	0	-1	1	2501
Cc1ccc(N/C(SCc2ccccc2C)=C(/C#N)C(=O)NCc2ccco2)cc1C	18	-2	-7	-8	-1	22786*
Cc1cccc(NC(=O)c2cc(S(=O)(=O)NCc3ccco3)ccc2F)c1C	15	1	1	-3	2	23011*
